# Measurements taken from PMC12820563, “FoxP3 forms a head-to-head dimer in vivo and stabilizes its multimerization on adjacent microsatellites”.
# Over roughly 16,000 sequences, “rpm ratio (pull-down/input)” has its median near 0.5; the highest 2% begin near 5.5. This is one part of a sample in which the highest values are shown more often than they occur.
# Target: T1, MBP-FoxP3dN (Mus musculus, UniProt Q99JB6 188-423)
# T1 sequence: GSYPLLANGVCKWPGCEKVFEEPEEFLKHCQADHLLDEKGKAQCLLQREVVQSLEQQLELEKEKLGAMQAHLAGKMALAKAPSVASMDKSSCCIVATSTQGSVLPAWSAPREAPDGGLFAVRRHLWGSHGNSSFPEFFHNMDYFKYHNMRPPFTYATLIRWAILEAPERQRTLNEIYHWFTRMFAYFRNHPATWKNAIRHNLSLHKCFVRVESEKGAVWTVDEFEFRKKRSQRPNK
# Test: PD-seq (MBP pull-down with sequencing); 20 mM Tris-HCl pH 7.5, 100 mM NaCl, 1.5 mM MgCl2, 0.4 uM protein, 0.1 uM dsDNA library, 30 min, room temperature, amylose pull-down; high values mean tight binding
# Details: protein: recombinant; tags: His6-MBP; chain copies: 2; dsDNA, one strand shown
# Summary of the method: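 Protein and DNA were mixed at 0.4 µM and 0.1 µM and held for 30 min at room temperature in Tris pH 7.5 buffer with NaCl and MgCl2; the protein was a His6-MBP-tagged, N-terminally truncated mouse FoxP3 or FoxP1 fragment from E. coli, and the DNA a Klenow-filled double-stranded degenerate library. Amylose resin captured the complexes, which were washed three times. Binding is read as reads-per-million enrichment of pull-down versus input after Illumina sequencing, with replicates pooled.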
row,Sequence,binding signal
1,GATGATTGTTCTCCCAGCTGATGAATTCCCACTCTCGAGTAAACAAATTTTCCTAATCTTTCTGTTCAAGCGCCATCTAC,0.323 RPM ratio (pull-down/input)
2,GATGATTGTTCTCCCAGCTGATGAATTTACGTCGTCGAGTAAACAAATTTTCCTAATCTTTCTGTTCAAGCGCCATCTAC,0.839 RPM ratio (pull-down/input)
3,GATGATTGTTCTCCCAGCTGATGAATTTCGCCTCTCGAGTAAACAAATTTTCCTAATCTTTCTGTTCAAGCGCCATCTAC,6.04 RPM ratio (pull-down/input)
4,GATGATTGTTCTCCCAGCTGATGAATTTACGCACTCGAGTAAACAAATTTTCCTAATCTTTCTGTTCAAGCGCCATCTAC,0.784 RPM ratio (pull-down/input)
5,GATGATTGTTCTCCCAGCTGATGAATTTATCTGATCGAGTAAACAAATTTTCCTAATCTTTCTGTTCAAGCGCCATCTAC,0.374 RPM ratio (pull-down/input)
6,GATGATTGTTCTCCCAGCTGATGAATTCGAACTTTCGAGTAAACAAATTTTCCTAATCTTTCTGTTCAAGCGCCATCTAC,0.271 RPM ratio (pull-down/input)
7,GATGATTGTTCTCCCAGCTGATGAATTCGTGGCATCGAGTAAACAAATTTTCCTAATCTTTCTGTTCAAGCGCCATCTAC,1.13 RPM ratio (pull-down/input)
8,GATGATTGTTCTCCCAGCTGATGAATTCCTGCATTCGAGTAAACAAATTTTCCTAATCTTTCTGTTCAAGCGCCATCTAC,5.61 RPM ratio (pull-down/input)
9,GATGATTGTTCTCCCAGCTGATGAATTTCTTTGGTCGAGTAAACAAATTTTCCTAATCTTTCTGTTCAAGCGCCATCTAC,1.03 RPM ratio (pull-down/input)
10,GATGATTGTTCTCCCAGCTGATGAATTTGTTAGCTCGAGTAAACAAATTTTCCTAATCTTTCTGTTCAAGCGCCATCTAC,6.55 RPM ratio (pull-down/input)
11,GATGATTGTTCTCCCAGCTGATGAATTTCTTATGTCGAGTAAACAAATTTTCCTAATCTTTCTGTTCAAGCGCCATCTAC,0.657 RPM ratio (pull-down/input)
12,GATGATTGTTCTCCCAGCTGATGAATTTGTTGAGTCGAGTAAACAAATTTTCCTAATCTTTCTGTTCAAGCGCCATCTAC,5.53 RPM ratio (pull-down/input)
13,GATGATTGTTCTCCCAGCTGATGAATTCGTGCCATCGAGTAAACAAATTTTCCTAATCTTTCTGTTCAAGCGCCATCTAC,2.18 RPM ratio (pull-down/input)
14,GATGATTGTTCTCCCAGCTGATGAATTCCGACGATCGAGTAAACAAATTTTCCTAATCTTTCTGTTCAAGCGCCATCTAC,0.285 RPM ratio (pull-down/input)
15,GATGATTGTTCTCCCAGCTGATGAATTGCGCAACTCGAGTAAACAAATTTTCCTAATCTTTCTGTTCAAGCGCCATCTAC,6.43 RPM ratio (pull-down/input)
16,GATGATTGTTCTCCCAGCTGATGAATTCGTCACGTCGAGTAAACAAATTTTCCTAATCTTTCTGTTCAAGCGCCATCTAC,1.77 RPM ratio (pull-down/input)
17,GATGATTGTTCTCCCAGCTGATGAATTCAATTGATCGAGTAAACAAATTTTCCTAATCTTTCTGTTCAAGCGCCATCTAC,1.07 RPM ratio (pull-down/input)
18,GATGATTGTTCTCCCAGCTGATGAATTTGCCATTTCGAGTAAACAAATTTTCCTAATCTTTCTGTTCAAGCGCCATCTAC,2.91 RPM ratio (pull-down/input)
